Assay results from PubChem BioAssay (EPA / NIEHS).
The source made the active and inactive calls. The calls were made as follows: active = hit-call score of the fitted dose curve at least 0.9, where 1 is the maximum; inactive = score below 0.9.

Experiments:
Conditions in all cases: mRNA level, 48 h; actives raise or lower the signal
[1] = read-out: Lipase C (LIPC), LIPC (gene 3990); assay: LTEA_HepaRG_LIPC: Life Technologies and Expression Analysis (LTEA) Assay for Lipase C (LIPC) using HepaRG (AID 2283514)
Summary of the method: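 Differentiated human HepaRG cells in serum-free induction medium were exposed in duplicate for 48 h to eight concentrations (top 100 uM, half-log steps, 0.5% DMSO). LIPC mRNA was quantified by TaqMan qRT-PCR, normalized to ACTB, GAPDH and POLR2A, with bidirectional fitting versus DMSO.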

[2] = read-out: Lipoprotein lipase (LPL), LPL (gene 4023); assay: LTEA_HepaRG_LPL: Life Technologies and Expression Analysis (LTEA) Assay for Lipoprotein lipase (LPL) using HepaRG (AID 2283515)
Summary of the method: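 Differentiated human HepaRG cells in serum-free induction medium were exposed in duplicate for 48 h to eight half-log concentrations (top 100 uM) in 0.5% DMSO. LPL mRNA was quantified by TaqMan qRT-PCR, normalized to ACTB, GAPDH and POLR2A.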

[3] = read-out: MicroRNA 122 (MIR122), gene 406906; assay: LTEA_HepaRG_MIR122: Life Technologies and Expression Analysis (LTEA) Assay for MicroRNA 122 (MIR122) using HepaRG (AID 2283516); also: the transcript read is the microRNA miR-122
Summary of the method: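 HepaRG plated 48 h, switched to serum-free induction medium, then treated in duplicate for 48 h (100 uM top, half-log steps, 0.5% DMSO vehicle). RNA isolated, qRT-PCR performed, concentration-response fitted both directions relative to DMSO.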

[4] = read-out: matrix metalloproteinase-10 (MMP10), MMP10 (gene 4319); assay: LTEA_HepaRG_MMP10: Life Technologies and Expression Analysis (LTEA) Assay for matrix metalloproteinase-10 (MMP10) using HepaRG (AID 2283517)
Summary of the method: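 HepaRG, collagen I, ~100,000 cells/well; serum-free induction medium; 48 h exposure, duplicate, 8-pt half-log to 100 uM, 0.5% DMSO. Readout: TaqMan qRT-PCR, normalized to ACTB/GAPDH/POLR2A; bidirectional fit vs DMSO.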

MYC, MYC (gene 4609) = assay: LTEA_HepaRG_MYC: Life Technologies and Expression Analysis (LTEA) Assay for MYC using HepaRG (AID 2283518)
Summary of the method: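 MYC transcript changes, up or down relative to 0.5% DMSO, from TaqMan qRT-PCR normalized to three housekeeping genes. Human HepaRG cultures received chemicals for 48 h at eight half-log concentrations up to 100 uM, in duplicate.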

[5] = read-out: matrix metalloproteinase-3 (MMP3), MMP3 (gene 4314); assay: LTEA_HepaRG_MMP3: Life Technologies and Expression Analysis (LTEA) Assay for matrix metalloproteinase-3 (MMP3) using HepaRG (AID 2283519)
Summary of the method: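 Differentiated human HepaRG cells, plated 48 h on collagen I, were exposed in duplicate for 48 h in serum-free induction medium to eight half-log concentrations up to 100 uM in 0.5% DMSO. MMP3 mRNA was quantified by TaqMan qRT-PCR, normalised to ACTB, GAPDH and POLR2A.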

[6] = read-out: Paternally Expressed 10 (PEG10), PEG10 (gene 23089); assay: LTEA_HepaRG_PEG10: Life Technologies and Expression Analysis (LTEA) Assay for Paternally Expressed 10 (PEG10) using HepaRG (AID 2283520)
Summary of the method: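 HepaRG, 48 h post-plating → serum-free induction medium → 48 h chemical exposure (duplicate, 8-pt, max 100 uM, half-log, 0.5% DMSO) → lysis in RLT → TaqMan qRT-PCR for PEG10, ACTB/GAPDH/POLR2A normalisation.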

[7] = read-out: Protein phosphatase 2A (PPP2R4), PTPA (gene 5524); assay: LTEA_HepaRG_PPP2R4: Life Technologies and Expression Analysis (LTEA) Assay for Protein phosphatase 2A (PPP2R4) using HepaRG (AID 2283522)
Summary of the method: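 Readout is PPP2R4 transcript level by microfluidic qRT-PCR after 48 h chemical treatment of human HepaRG liver cells. Concentrations spanned 100 uM downward in half-log steps; gain or loss of signal was fitted relative to DMSO.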

[8] = read-out: Phosphatase and tensin (PTEN), PTEN (gene 5728); assay: LTEA_HepaRG_PTEN: Life Technologies and Expression Analysis (LTEA) Assay for Phosphatase and tensin (PTEN) using HepaRG (AID 2283523)
Summary of the method: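 Differentiated human HepaRG cells, plated 48 h then switched to serum-free induction medium, were exposed in duplicate for 48 h to eight half-log concentrations up to 100 uM in 0.5% DMSO. PTEN mRNA measured by TaqMan qRT-PCR, normalized to ACTB/GAPDH/POLR2A, bidirectional fit versus DMSO.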

[9] = read-out: Nuclear factor NF-kappa-B p105 subunit (Homo sapiens) (UniProt P19838); assay: LTEA_HepaRG_NFKB1: Life Technologies and Expression Analysis (LTEA) Assay for Nuclear Factor Kappa B Subunit 1 (NFKB1) using HepaRG (AID 2283521);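 also: TaqMan qRT-PCR transcript normalised to ACTB GAPDH and POLR2A housekeeping genes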
Summary of the method: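 HepaRG, 48 h exposure; 8-pt half-log series from 100 uM in 0.5% DMSO; duplicates. Readout: NFKB1 mRNA by qRT-PCR (Fluidigm arrays), housekeeping-normalized. Gain/loss fit vs DMSO baseline.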

Measured: outcome

Nuclear factor NF-kappa-B p105 subunit (Homo sapiens), sequence (P19838 whole entry, looked up): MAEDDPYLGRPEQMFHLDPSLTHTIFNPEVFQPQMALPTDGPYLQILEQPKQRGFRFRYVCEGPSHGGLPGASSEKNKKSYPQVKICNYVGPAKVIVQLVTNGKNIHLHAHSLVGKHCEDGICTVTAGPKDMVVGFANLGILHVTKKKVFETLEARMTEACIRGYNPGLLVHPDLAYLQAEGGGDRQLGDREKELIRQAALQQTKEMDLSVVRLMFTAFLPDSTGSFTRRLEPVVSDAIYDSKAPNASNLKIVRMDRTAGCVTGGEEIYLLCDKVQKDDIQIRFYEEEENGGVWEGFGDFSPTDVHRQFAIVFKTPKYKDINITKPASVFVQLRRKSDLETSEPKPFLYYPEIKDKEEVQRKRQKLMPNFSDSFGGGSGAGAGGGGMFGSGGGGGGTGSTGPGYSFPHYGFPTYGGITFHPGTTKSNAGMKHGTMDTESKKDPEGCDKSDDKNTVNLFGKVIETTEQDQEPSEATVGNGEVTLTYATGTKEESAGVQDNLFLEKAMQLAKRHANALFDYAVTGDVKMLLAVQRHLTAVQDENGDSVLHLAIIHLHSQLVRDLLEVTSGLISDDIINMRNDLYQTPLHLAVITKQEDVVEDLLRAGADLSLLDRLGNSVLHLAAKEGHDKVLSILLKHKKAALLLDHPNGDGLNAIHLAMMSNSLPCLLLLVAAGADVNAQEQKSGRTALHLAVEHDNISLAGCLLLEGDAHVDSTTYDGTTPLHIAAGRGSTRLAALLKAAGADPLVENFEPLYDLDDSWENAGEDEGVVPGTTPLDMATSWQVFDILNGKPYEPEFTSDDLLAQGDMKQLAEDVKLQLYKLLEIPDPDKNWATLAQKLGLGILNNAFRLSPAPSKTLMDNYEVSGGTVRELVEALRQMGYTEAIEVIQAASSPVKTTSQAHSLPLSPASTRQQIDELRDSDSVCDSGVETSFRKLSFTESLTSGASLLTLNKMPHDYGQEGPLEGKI

Cc1ccc([N+](=O)[O-])cc1N
not listed: [9]
inactive: all other assays above

C1CNCCN1
inactive: all assays above

Nc1ccc(C(=O)O)cc1
inactive: all assays above
